From PubChem
Most compounds without a hit are left out; they make up all but 19% or so of the library.
TDP1 cell noCPT – qHTS for Inhibitors of human tyrosyl-DNA phosphodiesterase 1 (TDP1): qHTS in cells in absence of CPT; AID 686978, 2013; DT40 Tdp1-/- hTDP1 cells, no CPT, ATP luminescence, 48 h; 15% of 420,000 active; Potency, µM (series often up to 46.2 µM), for the others: at the top dose activity change, negative = growth inhibition, most hits filed as inhibitors; note: nearly all actives have a fitted effect of over 55% in size
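Readout: luminescence from CellTiter-Glo after 30 min in the dark at RT. Cells: DT40 Tdp1-/- with stable hTDP1, 400/well. Exposure: compounds alone, ≥48 hr, 37 °C.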
Gal4-VP16 FLuc – counter-screen for ROR gamma inhibitors: Gal4-VP16 reporter; AID 2546; 3.5% of 310,000 active; Potency, µM (series often up to 53.6 µM), for the others: at the highest dose activity, negative = inhibition, hits mostly inhibitors; Drosophila S2 Gal4-VP16 UAS-luciferase, luminescence, 20 h;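 note: Gal4-VP16 expression switched on by copper sulfate through the metallothionein promoter; nearly all actives have a fitted effect of over 50% in size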
TDP1 block – TDP1 (human) enzyme inhibition; AID 485290; Potency, µM (series often up to 130 µM), for inactives: top-dose activity change, negative = inhibition, actives largely listed as inhibitors; 0.28% of 350,000 active; recombinant TDP1, AlphaScreen DNA substrate cleavage; Q9NUW8; note: nearly all actives have a fitted effect of over 40% in size
Target sequence (Q9NUW8 whole entry, looked up): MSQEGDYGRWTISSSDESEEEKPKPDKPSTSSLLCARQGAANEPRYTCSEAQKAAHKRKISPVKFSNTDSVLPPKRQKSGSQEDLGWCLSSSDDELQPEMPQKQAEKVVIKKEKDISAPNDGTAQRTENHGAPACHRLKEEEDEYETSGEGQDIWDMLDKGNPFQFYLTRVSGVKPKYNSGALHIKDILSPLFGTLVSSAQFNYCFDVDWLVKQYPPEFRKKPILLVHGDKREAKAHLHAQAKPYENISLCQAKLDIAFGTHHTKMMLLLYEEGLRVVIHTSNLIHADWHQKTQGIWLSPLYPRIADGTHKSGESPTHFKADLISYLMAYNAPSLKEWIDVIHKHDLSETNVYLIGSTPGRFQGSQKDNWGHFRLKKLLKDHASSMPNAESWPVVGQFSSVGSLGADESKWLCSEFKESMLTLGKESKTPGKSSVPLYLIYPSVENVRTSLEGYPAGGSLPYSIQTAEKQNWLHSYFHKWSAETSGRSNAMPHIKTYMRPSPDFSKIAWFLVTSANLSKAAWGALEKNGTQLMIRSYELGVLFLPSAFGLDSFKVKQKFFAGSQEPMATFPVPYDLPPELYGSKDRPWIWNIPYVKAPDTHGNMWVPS
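Recombinant E. coli-expressed Tdp1 (1 nM) preincubated with compound 15 min at RT, then 5'-biotin/3'-phosphotyrosine-FITC DNA substrate (15 nM) added for 5 min. AlphaScreen beads (10 ug/ml) added, 10 min RT; tyrosine-FITC cleavage read as signal loss.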
TDP1 cell CPT – DT40-hTDP1 cell growth loss with CPT | chicken DT40 Tdp1-/-;hTDP1 cells + 20 nM CPT, ATP luminescence, 48 h | Potency, µM (titrated, usually from 46.2 µM), inactives show at the highest dose activity change, negative = growth inhibition, actives largely listed as inhibitors | 12% of 420,000 active; note: nearly all actives have a fitted effect of over 55% in size
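Chicken DT40 Tdp1-/- cells complemented with human TDP1, 400 cells/well, exposed to compounds plus 20 nM camptothecin for at least 48 h at 37 C; viability read as ATP content by CellTiter-Glo luminescence.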
RORg inh – inhibitors of mouse ROR gamma transcriptional activity; AID 2551; Drosophila S2 Gal4-RORgamma UAS-luciferase reporter, 20 h; P51450; Potency, µM (highest dose often 53.6 µM), without a hit: top-dose activity change, negative = inhibition, hits mostly inhibitors; 5.4% of 310,000 active; note: nearly all actives have a fitted effect of over 60% in size
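Luminescence from a UAS-regulated Photinus luciferase reporter in stably transfected Drosophila Schneider cells is measured; decreased signal marks ROR gamma inhibition. Fusion expression is induced by 700 uM copper sulfate for 20 hr.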
Active calls of the source: *; ? = inconclusive; . = no result given; ! = a repeat was not active; [ ] = another dose, or the depositor's remark. Calls come from the whole dose curve; as a rule, active = well fitted curve in the direction sought with a large enough effect; inconclusive = small, poorly fitted or top-dose-only effect, or another doubt; inactive = no such curve, though single readings can be large; an effect the other way counts as inactive or inconclusive. % is set by controls: 0 for no effect and ±100 for the full control effect; potency is the fitted concentration of half-maximal effect.

SMILES	TDP1 cell noCPT	Gal4-VP16 FLuc	TDP1 block	TDP1 cell CPT	RORg inh
COc1cc(OC)cc(-c2c(-c3cccs3)c3cc(-c4ccc5c(c4)OCCO5)ccc3n2C)c1	14.6µM*	.	1.2%	?	.
Cc1cccc(C)c1N=C1C(=O)Nc2ccccc21	?	17.8µM*	.	?	?
O=C(Oc1ccc(-c2cnc3ccccc3n2)cc1)c1ccc(Br)o1	-14.0%	-28.7%	8.0%	-24.7%	17.3%
CCOC(=O)N1CCC(c2cc(=O)n3[nH]ccc3n2)CC1	-17.6%	-2.0%	-1.0%	5.1%	-3.0%
Cc1ccc(S(=O)(=O)c2nc(-c3ccccc3F)oc2NCc2ccccc2)cc1	20.6µM*	.	.	?	.
CCOc1ccc(Cl)cc1/C=N/NC(=O)c1ccccc1	-25.9%	-15.1%	2.6%	10.7%	27.9%
COC(=O)c1nc2ccc(N3CCOCC3)cc2c(C)c1C(=O)OC	?	?	1.2%	3.2%	?
CC1=C(C(=O)OC2CCCCC2)C(c2ccccc2)NC(=O)N1 (stereo not drawn)	?	0.6%	?	?	?
COc1cccc(Cn2c(Oc3ccccc3)nc3c2c(=O)n(C)c(=O)n3C)c1	?	?	1.1%	-29.8%	22.2%
Oc1cccc2ccc[n+](CC(O)CBr)c12 (stereo not drawn)	-8.6%	.	.	-2.2%	.
O=C(Cn1cnc([N+](=O)[O-])n1)N/N=C/c1cc(Cl)ccc1O	7.31µM*	?	8.9%	4.61µM*	7.08µM*
c1ccc2nc3c(nc2c1)[nH]c1ccccc13	?	-7.8%	2.0%	?	?
Cc1cccc(CCN(Cc2cc3cccc(C)c3[nH]c2=O)C(=O)N2CCOCC2)c1	-24.8%	3.7%	7.0%	?	32.3%
CC(=O)Nc1cccc(-c2ccnc3c2CC(C(=O)NCCc2ccccc2)O3)c1 (stereo not drawn)	2.91µM*	.	.	4.61µM*	.
O=C1C(=O)N(c2nccs2)C(c2ccccc2F)/C1=C(\O)c1ccc2c(c1)OCCO2 (stereo not drawn)	16.4µM*	4.8%	4.9%	?	1.1%
CC(C)Cc1nn2c(=O)cc(COC(=O)c3cccc(NC(=O)c4ccccc4)c3)nc2s1	-3.9%	.	3.8%	-3.1%	.
CN(c1ccc(C(=O)NC2CC3CCC2C3)cc1)S(C)(=O)=O (stereo not drawn)	-23.2%	13.2%	5.9%	-26.5%	14.7%
CC1(C(=O)Nc2cnc3ccccc3c2)CCN1C(=O)CCc1ccccc1 (stereo not drawn)	18.4µM*	.	.	18.4µM*	.
COc1cccc(/C=N/NC(=O)c2ccc(COc3ccc(Cl)cc3Cl)o2)c1	-6.6%	?	7.9%	-9.6%	?
O=C1CC(SCCc2nc3ccccc3[nH]2)C(=O)N1c1ccc(F)c(Cl)c1 (stereo not drawn)	-1.9%	.	.	-1.7%	.
COc1ccc(/C=C/CN2CCN(Cc3ccc(F)cc3)C(CCO)C2)cc1 (stereo not drawn)	29.1µM*	-11.4%	0.0%	?	-10.0%
CCN(CC)S(=O)(=O)c1ccc(N2CCOCC2)c(NC(=O)COc2ccccc2)c1	?	-3.5%	2.6%	?	3.9%
CCCc1cc(-c2nc(N)ncc2-c2csc(C)n2)c(O)cc1OC	?	-2.1%	5.0%	?	24.0%
c1ccc2c(c1)OCC(CNc1ncnc3sccc13)O2 (stereo not drawn)	0.651µM*	0.501µM*	1.9%	1.16µM*	?
COc1ccc(-c2csc3ncnc(Nc4cc(OC)cc(OC)c4)c23)cc1	16.4µM*	.	3.8%	?	.
SMILES	TDP1 cell noCPT	Gal4-VP16 FLuc	TDP1 block	TDP1 cell CPT	RORg inh
CCOC(=O)C1=C(C)NC(=S)NC1c1ccc(OCC(=O)N2CCCCCC2)cc1 (stereo not drawn)	-11.1%	18.8%	2.0%	?	-32.3%
COc1ccccc1C1C=C(c2ccc(Cl)cc2)Nc2nc(-c3ccc(Cl)cc3)nn21 (stereo not drawn)	?	.	.	16.4µM*	.
NNC(=O)c1cc2c(N3CCC(Cc4ccccc4)CC3)ncnc2s1	23.1µM*	?	8.8%	16.4µM*	43.7%
COc1ccccc1NC(=O)c1cnc(Nc2ccccc2OC)c2ccccc12	1.16µM*	6.9%	?	1.64µM*	24.0%
CC(C)C[C@H]1COc2cc(N3CC[C@@H](O)C3)ccc2S(=O)(=O)N1	-23.0%	.	.	13.2%	.
COc1cccc(CNC(=O)[C@@H]2CCCN2)c1	-10.3%	.	.	3.7%	.
COc1ccc(OC)c(S(=O)(=O)NCCS(=O)(=O)N2CCN(c3ccccc3)CC2)c1	16.4µM*!	5.7%	5.1%	20.6µM*!	?
